Assay results as given in ChEMBL document CHEMBL1961873, “Compounds: GSK PKIS; Assays: Nanosyn kinase panel” (2012).

Experiments:
[1] = test system: Epidermal growth factor receptor (Homo sapiens), P00533 [T790M]; details: at 1 µM
[2] = test system: Epidermal growth factor receptor (Homo sapiens), P00533 [L858R,T790M]; details: at 0.1 µM
[3] = test system: Epidermal growth factor receptor (Homo sapiens), P00533 [L858R,T790M]; details: at 1 µM
[4] = target: Ephrin type-A receptor 2 (Homo sapiens) (UniProt P29317); details: at 0.1 µM
Chain of Ephrin type-A receptor 2 (Homo sapiens) (P29317 whole entry): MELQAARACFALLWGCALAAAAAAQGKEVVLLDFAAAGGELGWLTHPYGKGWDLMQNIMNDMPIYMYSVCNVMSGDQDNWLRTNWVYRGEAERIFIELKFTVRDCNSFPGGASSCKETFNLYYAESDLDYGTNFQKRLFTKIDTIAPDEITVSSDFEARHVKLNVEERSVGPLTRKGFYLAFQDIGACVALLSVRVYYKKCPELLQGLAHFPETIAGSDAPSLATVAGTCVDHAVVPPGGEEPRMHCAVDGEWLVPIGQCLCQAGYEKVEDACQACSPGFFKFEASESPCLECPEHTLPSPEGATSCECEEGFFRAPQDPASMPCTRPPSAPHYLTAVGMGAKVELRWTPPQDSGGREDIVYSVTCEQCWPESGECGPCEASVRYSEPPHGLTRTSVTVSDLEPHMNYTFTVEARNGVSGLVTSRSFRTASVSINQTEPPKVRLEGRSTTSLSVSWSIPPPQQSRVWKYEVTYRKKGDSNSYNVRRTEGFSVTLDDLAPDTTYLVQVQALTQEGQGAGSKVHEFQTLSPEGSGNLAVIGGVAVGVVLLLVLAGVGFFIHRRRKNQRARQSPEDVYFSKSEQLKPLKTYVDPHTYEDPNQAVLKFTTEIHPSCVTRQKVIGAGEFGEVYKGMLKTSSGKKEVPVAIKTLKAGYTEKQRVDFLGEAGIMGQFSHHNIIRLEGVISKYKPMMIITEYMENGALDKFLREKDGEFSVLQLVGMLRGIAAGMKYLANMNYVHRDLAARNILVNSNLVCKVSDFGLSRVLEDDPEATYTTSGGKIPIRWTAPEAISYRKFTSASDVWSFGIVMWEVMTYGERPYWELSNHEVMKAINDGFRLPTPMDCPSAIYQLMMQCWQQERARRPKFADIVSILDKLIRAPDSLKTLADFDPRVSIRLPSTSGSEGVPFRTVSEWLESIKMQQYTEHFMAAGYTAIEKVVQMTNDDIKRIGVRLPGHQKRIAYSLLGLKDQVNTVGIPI

[5] = target: Ephrin type-A receptor 2 (Homo sapiens) (UniProt P29317); details: at 1 µM
[6] = target: T1, Ephrin type-A receptor 3 (Homo sapiens) (UniProt P29320); details: at 0.1 µM
T1 sequence (whole entry): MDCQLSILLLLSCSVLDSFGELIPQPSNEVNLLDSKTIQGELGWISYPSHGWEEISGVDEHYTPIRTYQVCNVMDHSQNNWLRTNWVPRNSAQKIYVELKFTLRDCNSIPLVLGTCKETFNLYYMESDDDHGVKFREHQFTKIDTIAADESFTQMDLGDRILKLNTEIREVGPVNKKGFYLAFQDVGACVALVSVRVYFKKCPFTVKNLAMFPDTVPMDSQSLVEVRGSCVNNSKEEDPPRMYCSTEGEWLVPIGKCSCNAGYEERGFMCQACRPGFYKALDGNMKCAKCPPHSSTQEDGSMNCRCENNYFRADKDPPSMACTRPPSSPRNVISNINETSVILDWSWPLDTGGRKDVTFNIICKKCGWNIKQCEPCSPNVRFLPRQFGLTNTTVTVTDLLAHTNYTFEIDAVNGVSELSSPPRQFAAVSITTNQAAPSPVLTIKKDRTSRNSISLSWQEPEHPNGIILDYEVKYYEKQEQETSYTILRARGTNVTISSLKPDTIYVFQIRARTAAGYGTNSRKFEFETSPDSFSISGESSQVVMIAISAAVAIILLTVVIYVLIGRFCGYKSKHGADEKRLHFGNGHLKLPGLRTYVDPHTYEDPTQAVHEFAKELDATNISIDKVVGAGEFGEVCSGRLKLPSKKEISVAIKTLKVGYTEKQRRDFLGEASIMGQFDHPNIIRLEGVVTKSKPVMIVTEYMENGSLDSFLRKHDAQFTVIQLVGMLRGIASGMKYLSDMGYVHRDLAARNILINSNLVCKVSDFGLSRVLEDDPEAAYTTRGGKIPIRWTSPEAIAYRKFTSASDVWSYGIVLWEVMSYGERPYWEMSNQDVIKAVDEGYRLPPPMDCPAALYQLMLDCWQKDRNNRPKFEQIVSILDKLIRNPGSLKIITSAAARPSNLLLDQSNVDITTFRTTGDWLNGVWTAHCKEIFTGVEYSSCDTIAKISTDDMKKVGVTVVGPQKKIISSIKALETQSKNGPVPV

[7] = target: T1, Ephrin type-A receptor 3 (Homo sapiens); details: at 1 µM
[8] = target: Ephrin type-A receptor 4 (Homo sapiens) (UniProt P54764); details: at 0.1 µM
[9] = target: Ephrin type-A receptor 4 (Homo sapiens) (UniProt P54764); details: at 1 µM
[10] = target: T2, Ephrin type-B receptor 2 (Homo sapiens) (UniProt P29323); details: at 0.1 µM
T2 sequence (whole entry): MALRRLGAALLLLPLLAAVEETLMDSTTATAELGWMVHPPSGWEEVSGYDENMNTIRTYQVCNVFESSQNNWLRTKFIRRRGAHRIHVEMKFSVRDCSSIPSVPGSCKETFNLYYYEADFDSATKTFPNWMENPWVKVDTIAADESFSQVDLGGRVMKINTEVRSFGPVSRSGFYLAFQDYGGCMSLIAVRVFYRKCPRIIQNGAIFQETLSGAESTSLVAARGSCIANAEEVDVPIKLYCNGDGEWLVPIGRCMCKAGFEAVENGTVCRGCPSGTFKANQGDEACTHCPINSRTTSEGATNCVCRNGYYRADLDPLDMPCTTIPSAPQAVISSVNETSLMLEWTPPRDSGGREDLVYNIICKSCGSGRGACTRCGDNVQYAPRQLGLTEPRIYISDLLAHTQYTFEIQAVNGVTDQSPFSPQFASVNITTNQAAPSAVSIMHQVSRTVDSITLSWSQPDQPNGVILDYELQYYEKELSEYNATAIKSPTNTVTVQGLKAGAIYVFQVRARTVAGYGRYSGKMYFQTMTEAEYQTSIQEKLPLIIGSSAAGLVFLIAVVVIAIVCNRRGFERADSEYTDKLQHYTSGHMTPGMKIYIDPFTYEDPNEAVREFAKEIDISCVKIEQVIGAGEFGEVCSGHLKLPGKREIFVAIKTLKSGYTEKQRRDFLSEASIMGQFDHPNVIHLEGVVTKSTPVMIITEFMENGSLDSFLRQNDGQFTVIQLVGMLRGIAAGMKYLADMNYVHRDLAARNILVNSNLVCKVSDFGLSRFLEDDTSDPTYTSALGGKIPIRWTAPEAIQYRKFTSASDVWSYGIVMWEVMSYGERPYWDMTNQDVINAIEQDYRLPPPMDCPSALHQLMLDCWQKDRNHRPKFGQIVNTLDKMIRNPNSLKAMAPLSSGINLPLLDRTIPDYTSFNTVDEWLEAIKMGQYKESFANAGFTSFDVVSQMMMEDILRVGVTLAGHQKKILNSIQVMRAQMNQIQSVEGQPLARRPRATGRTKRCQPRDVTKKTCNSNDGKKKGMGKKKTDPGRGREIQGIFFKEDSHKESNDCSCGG

[11] = target: T2, Ephrin type-B receptor 2 (Homo sapiens); details: at 1 µM
[12] = target: T3, Ephrin type-B receptor 3 (Homo sapiens) (UniProt P54753); details: at 0.1 µM
T3 sequence (whole entry): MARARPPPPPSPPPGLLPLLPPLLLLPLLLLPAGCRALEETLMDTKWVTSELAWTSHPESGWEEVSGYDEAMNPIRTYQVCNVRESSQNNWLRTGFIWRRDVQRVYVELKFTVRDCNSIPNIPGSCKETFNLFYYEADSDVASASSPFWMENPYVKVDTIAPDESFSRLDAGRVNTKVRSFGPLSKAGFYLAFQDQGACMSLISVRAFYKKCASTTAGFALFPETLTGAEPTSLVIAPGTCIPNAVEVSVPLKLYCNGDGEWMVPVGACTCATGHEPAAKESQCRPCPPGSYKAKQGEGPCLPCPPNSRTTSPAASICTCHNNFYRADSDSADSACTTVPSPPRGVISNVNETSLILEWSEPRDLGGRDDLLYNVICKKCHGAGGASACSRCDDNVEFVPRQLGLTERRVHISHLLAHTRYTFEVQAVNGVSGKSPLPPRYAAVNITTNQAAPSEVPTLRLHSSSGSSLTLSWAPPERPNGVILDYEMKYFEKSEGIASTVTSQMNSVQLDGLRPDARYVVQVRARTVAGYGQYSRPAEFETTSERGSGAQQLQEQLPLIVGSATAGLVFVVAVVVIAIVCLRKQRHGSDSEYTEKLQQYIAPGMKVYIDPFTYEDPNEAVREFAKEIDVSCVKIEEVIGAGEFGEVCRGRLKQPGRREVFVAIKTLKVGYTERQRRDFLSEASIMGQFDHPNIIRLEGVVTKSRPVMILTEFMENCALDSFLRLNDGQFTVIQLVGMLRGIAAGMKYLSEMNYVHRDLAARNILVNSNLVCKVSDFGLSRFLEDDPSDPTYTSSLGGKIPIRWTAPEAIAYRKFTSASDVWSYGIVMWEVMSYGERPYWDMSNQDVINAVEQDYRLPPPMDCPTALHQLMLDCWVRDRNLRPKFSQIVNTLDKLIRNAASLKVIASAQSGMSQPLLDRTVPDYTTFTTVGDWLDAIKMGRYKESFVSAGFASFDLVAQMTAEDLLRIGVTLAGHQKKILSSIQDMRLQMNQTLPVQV

[13] = target: T3, Ephrin type-B receptor 3 (Homo sapiens); details: at 1 µM
[14] = target: T4, Ephrin type-B receptor 4 (Homo sapiens) (UniProt P54760); details: at 0.1 µM
T4 sequence (whole entry): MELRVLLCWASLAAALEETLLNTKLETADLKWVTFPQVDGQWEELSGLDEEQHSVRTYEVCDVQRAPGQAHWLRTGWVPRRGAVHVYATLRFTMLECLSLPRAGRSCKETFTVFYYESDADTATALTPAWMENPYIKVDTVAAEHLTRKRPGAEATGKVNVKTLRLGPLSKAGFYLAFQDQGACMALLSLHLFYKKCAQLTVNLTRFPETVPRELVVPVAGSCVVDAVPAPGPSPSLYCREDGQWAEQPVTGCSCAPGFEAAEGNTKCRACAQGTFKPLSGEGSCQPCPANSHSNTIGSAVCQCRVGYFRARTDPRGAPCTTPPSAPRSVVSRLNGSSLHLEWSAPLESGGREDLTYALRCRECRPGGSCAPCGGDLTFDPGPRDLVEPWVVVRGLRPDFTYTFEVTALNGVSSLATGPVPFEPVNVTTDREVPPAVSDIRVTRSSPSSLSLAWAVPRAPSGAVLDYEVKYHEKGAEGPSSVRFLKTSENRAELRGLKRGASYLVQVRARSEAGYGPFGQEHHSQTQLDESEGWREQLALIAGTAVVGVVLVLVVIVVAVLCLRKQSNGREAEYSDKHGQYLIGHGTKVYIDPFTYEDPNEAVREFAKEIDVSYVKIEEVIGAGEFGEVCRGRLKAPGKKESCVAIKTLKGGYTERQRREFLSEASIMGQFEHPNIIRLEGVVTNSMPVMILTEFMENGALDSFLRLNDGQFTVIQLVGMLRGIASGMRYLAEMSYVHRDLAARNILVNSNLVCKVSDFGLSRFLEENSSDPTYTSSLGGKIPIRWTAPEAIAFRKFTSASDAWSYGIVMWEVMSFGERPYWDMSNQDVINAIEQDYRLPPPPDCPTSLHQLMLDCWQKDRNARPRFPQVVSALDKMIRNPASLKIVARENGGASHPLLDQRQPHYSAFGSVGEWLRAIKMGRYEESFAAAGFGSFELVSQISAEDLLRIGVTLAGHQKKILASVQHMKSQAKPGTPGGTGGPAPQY

[15] = target: T4, Ephrin type-B receptor 4 (Homo sapiens); details: at 1 µM
[16] = target: Receptor tyrosine-protein kinase erbB-2 (Homo sapiens) (UniProt P04626); details: at 0.1 µM
Chain of Receptor tyrosine-protein kinase erbB-2 (Homo sapiens) (P04626 whole entry): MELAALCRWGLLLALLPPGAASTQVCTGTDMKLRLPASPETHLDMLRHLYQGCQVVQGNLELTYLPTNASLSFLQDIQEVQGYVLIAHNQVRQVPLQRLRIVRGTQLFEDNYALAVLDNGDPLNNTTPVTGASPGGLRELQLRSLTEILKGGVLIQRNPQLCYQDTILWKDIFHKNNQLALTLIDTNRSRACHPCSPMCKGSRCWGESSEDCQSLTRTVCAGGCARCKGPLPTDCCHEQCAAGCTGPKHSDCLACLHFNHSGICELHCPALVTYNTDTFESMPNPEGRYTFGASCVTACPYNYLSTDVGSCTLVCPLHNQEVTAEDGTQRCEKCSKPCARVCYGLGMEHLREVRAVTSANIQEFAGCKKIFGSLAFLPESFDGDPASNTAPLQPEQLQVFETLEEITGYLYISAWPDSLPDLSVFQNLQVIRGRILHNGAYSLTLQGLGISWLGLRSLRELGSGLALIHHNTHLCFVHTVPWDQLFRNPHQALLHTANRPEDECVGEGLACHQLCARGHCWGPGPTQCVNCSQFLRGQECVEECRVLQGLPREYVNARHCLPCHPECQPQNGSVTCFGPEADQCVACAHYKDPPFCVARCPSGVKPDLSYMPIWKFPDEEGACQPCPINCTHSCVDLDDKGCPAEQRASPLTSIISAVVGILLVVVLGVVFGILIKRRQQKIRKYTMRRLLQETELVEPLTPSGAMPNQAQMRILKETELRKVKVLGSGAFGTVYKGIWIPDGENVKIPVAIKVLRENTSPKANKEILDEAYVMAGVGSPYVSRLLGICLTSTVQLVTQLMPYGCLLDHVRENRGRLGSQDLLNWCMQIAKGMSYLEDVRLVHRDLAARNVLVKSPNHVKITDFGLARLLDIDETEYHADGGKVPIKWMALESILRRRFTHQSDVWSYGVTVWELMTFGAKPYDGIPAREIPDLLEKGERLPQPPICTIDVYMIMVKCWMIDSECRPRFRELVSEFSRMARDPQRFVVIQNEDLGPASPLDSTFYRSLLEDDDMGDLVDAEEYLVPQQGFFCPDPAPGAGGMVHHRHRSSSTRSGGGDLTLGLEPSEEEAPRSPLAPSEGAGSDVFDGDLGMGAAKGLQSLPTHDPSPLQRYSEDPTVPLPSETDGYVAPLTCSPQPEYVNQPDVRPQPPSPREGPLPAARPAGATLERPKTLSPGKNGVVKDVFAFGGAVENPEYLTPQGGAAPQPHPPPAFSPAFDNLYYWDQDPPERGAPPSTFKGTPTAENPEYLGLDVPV

[17] = target: Receptor tyrosine-protein kinase erbB-2 (Homo sapiens) (UniProt P04626); details: at 1 µM
[18] = target: Receptor tyrosine-protein kinase erbB-4 (Homo sapiens) (UniProt Q15303); details: at 0.1 µM
[19] = target: Receptor tyrosine-protein kinase erbB-4 (Homo sapiens) (UniProt Q15303); details: at 1 µM
[20] = target: Tyrosine-protein kinase Fer (Homo sapiens) (UniProt P16591); details: at 0.1 µM;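 note: reported figures are averaged percent inhibition of FER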
Chain of Tyrosine-protein kinase Fer (Homo sapiens) (P16591 whole entry, looked up): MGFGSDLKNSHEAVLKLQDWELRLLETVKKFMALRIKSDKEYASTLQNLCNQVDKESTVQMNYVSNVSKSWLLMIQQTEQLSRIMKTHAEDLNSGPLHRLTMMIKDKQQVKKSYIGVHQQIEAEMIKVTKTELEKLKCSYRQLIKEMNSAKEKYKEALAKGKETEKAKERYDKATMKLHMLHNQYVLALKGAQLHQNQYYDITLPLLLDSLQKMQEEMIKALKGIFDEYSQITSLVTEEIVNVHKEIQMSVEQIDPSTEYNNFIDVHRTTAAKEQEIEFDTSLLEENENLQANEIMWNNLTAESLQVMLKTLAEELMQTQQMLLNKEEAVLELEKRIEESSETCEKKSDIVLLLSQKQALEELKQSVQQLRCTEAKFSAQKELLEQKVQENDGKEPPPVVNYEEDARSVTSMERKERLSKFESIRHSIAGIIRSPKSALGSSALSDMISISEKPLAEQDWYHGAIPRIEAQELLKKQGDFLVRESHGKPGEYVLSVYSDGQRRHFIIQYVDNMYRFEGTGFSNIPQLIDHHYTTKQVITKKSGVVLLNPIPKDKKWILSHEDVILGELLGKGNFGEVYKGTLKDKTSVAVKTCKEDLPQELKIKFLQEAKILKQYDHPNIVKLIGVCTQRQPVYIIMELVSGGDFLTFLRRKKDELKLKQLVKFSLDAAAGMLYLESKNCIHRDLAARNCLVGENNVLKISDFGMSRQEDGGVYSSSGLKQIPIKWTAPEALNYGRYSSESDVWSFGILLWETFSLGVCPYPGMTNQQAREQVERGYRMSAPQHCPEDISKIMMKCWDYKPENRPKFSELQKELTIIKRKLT

Chain of Epidermal growth factor receptor (Homo sapiens), P00533 [T790M] (P00533 whole entry T790M): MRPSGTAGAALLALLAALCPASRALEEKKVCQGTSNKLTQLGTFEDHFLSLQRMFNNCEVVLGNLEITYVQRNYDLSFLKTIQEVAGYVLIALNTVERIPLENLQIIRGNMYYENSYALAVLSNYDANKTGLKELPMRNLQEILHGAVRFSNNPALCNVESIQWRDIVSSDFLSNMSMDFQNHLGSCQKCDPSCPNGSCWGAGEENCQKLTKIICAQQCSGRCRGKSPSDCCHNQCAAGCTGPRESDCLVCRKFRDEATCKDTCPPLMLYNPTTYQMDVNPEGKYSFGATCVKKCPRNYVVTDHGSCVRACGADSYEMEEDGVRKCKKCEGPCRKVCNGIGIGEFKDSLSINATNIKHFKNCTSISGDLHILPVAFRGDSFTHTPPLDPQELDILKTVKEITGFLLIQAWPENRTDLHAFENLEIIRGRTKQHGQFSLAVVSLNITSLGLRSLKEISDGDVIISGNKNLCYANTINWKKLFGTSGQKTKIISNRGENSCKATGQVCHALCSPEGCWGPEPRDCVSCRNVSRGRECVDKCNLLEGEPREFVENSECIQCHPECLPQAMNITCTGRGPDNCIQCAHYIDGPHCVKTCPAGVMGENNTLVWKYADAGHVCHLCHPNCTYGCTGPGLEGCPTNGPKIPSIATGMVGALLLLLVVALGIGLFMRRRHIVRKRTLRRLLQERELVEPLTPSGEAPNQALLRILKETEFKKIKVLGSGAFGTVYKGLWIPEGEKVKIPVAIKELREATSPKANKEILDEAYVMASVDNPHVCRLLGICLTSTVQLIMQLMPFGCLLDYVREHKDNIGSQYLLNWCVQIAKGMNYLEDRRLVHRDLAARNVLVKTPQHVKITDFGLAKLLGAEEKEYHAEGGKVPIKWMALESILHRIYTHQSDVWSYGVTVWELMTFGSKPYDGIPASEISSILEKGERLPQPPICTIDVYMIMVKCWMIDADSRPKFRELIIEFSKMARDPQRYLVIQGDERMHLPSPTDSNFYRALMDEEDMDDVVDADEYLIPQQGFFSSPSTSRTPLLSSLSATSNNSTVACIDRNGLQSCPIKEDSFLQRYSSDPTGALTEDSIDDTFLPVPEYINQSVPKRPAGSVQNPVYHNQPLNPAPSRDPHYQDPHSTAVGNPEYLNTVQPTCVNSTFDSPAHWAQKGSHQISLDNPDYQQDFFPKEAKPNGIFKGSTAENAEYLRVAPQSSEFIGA

| SMILES | inhibition [1] [%] | inhibition [2] [%] | inhibition [3] [%] | inhibition [4] [%] | inhibition [5] [%] | inhibition [6] [%] | inhibition [7] [%] | inhibition [8] [%] | inhibition [9] [%] | inhibition [10] [%] | inhibition [11] [%] | inhibition [12] [%] | inhibition [13] [%] | inhibition [14] [%] | inhibition [15] [%] | inhibition [16] [%] | inhibition [17] [%] | inhibition [18] [%] | inhibition [19] [%] | inhibition [20] [%] |
| --- | --- | --- | --- | --- | --- | --- | --- | --- | --- | --- | --- | --- | --- | --- | --- | --- | --- | --- | --- | --- |
| O=C1NC(=O)C(c2ccccc2Cl)=C1Nc1cccc(O)c1 | 0.02 | 0.56 | 1.35 | 2.61 | 1.5 | 2.51 | 2.67 | 5.56 | 2.36 | 5.61 | 7.6 | 4.32 | 1.16 | 1.29 | 3.19 | 0.64 | -0.2 | 8.95 | 8.95 | 4.57 |
| NC(=O)c1cccc(Nc2nccc(Nc3cccc4[nH]ncc34)n2)c1 | -2.41 | -5.66 | 8.31 | 7.85 | 53.6 | 40.2 | 72.9 | 31 | 81.1 | 30.4 | 77.8 | -3.41 | 4.33 | 22.2 | 72.1 | -4.62 | 2.08 | -6.41 | -1.88 | 3.13 |
| COc1cc2ncn(-c3cc(O[C@@H](C)c4ccccc4Cl)c(C(N)=O)s3)c2cc1OC | 2.06 | 1.8 | 5.2 | 1.55 | 1.17 | 1.7 | 6.21 | 6.22 | 14.2 | 7.76 | 14.1 | 3.27 | 3.66 | 1.67 | 4.23 | 0.23 | 6.51 | 6.3 | 14.2 | 6.4 |
| COc1cc2c(cc1Nc1nc(N3CCc4ccccc43)c3cc[nH]c3n1)N(C(=O)CN(C)C)CC2 | 2.36 | 3.77 | 9.23 | 2.22 | 2.11 | 2.13 | 0.93 | 3.39 | 6.36 | 2.81 | 9.31 | 2.82 | 0.49 | 1 | 0.73 | 1.22 | -0.36 | 6.72 | 6.14 | 66.2 |
| Cn1cc(C=C2C(=O)Nc3cccnc32)c2ccccc21 |  |  |  | 1.74 | 0.79 | 2.31 | 4.83 | 5.07 | 6.23 | 3.99 | 12 | 4.59 | -0.71 | 0.9 | 5.16 | 0.95 | 3.11 | 9.66 | 9.14 | 0.48 |
| CNC(=O)c1cncc(/C=C/c2c(Cl)cccc2Cl)c1 | 0.83 | 0.18 | 3.2 | 0.35 | 17.3 | -0.5 | 5.3 | 7.99 | 43.6 | 10.3 | 29.2 | -2.12 | 2.92 | 2.4 | 74.1 | 3.2 | 3.13 | -0.22 | 8.83 | 0.6 |
| Fc1cccc(COc2ccc(Nc3ncnc4cc(-c5ccc[nH]5)sc34)cc2Cl)c1 | 2.62 | -2.38 | 0.3 | -6.71 | -6.16 | -1.97 | -0.94 | 5.45 | 6.22 | 1.52 | 6.05 | 0.75 | -2.49 | -1.44 | -2.14 | 0.71 | 15.2 | 36.5 | 68.5 | 1.94 |
